Reference: the supplement of paper PMC10849652
Targets with a hit are over-represented here; the source holds about 7,900 in all. About 0.6% of all pairs of compound and target were hits.

What was measured:
Assay in all cases: log2 fold change, soluble protein after heating vs DMSO (PISA); higher = thermal stabilisation; K562 cells, 10 uM, 30 min; active = over 0.2 and 3.5 SD of the protein, either way, in both replicates (recomputed)
[1] = compound: CS(=O)(=O)c1ccc(-c2cnc(N)c(C(=O)Nc3ccccc3)n2)cc1
Outline: (§1)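 For each measurement, 10 μM compound was applied for 30 min to K562 cells at 2×10^6 cells/mL. Aliquots were heated for 3 min across 48°C-58°C, pooled, and extracted in PBS with 0.5% NP-40 at 4°C; the supernatant after 21,000xg for 90 min was soluble protein. This was quantified by TMTpro 16plex LC-MS/MS with channel sums equalised, and thermal stability was reported relative to control samples from duplicates, on a log2 fold-change scale.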

crizotinib = compound: C[C@@H](Oc1cc(-c2cnn(C3CCNCC3)c2)cnc1N)c1c(Cl)ccc(F)c1Cl [crizotinib]
Outline: as §1

[2] = compound: C[C@@H]1COCCN1C2=NC(=NC(=C2)C3(CC3)S(=O)(=O)C)C4=C5C=CNC5=CC=C4
Outline: as §1

[3] = compound: C[C@H](C1=CC=C(C=C1)C(=O)NC2=C3C=CNC3=NC=C2)N
Outline: as §1

duvelisib = compound: C[C@H](Nc1ncnc2nc[nH]c12)c1cc2cccc(Cl)c2c(=O)n1-c1ccccc1 [duvelisib]
Outline: as §1

gandotinib = compound: Cc1cc(Nc2cc(CN3CCOCC3)c3nc(C)c(Cc4ccc(Cl)cc4F)n3n2)n[nH]1 [gandotinib]
Outline: as §1

[4] = compound: Cc1cc(SCc2sc(-c3ccc(C(F)(F)F)cc3)nc2C)ccc1OCC(=O)O
Outline: as §1

doramapimod = compound: Cc1ccc(-n2nc(C(C)(C)C)cc2NC(=O)Nc2ccc(OCCN3CCOCC3)c3ccccc23)cc1 [doramapimod]
Outline: as §1

ispinesib = compound: Cc1ccc(C(=O)N(CCCN)[C@@H](c2nc3cc(Cl)ccc3c(=O)n2Cc2ccccc2)C(C)C)cc1 [ispinesib]
Outline: as §1

tozasertib = compound: Cc1cc(Nc2cc(N3CCN(C)CC3)nc(Sc3ccc(NC(=O)C4CC4)cc3)n2)n[nH]1 [tozasertib]
Outline: as §1

Measured: log2 fold change

APAF1 (UniProt O14727)
inactive: [1] -0.045 | crizotinib 0.045 | [2] 0.115 | [3] -0.061 | duvelisib 0.268 | gandotinib 0.047 | [4] 0.119 | doramapimod 0.006 | ispinesib -0.181

ASB6 (UniProt Q9NWX5)
inactive: [1] 0.019 | crizotinib 0.013 | [2] -0.025 | gandotinib 0.109 | doramapimod 0.037 | ispinesib -0.143

ADPRH (UniProt P54922)
inactive: [1] 0.123 | crizotinib 0.056 | [2] 0.201 | gandotinib 0.157 | tozasertib -0.033 | doramapimod -0.071 | ispinesib -0.002

AP2M1 (UniProt C9JTK4)
inactive: [1] 0.105 | crizotinib 0.048 | [2] 0.158 | [3] 0.08 | duvelisib 0.147 | tozasertib 0.057 | [4] -0.03 | doramapimod 0.032

AFDN isoform 1 (UniProt P55196)
inactive: [1] 0.004 | crizotinib 0.088 | [2] 0.371 | [3] 0.111 | duvelisib 0.054 | gandotinib 0.183 | [4] 0.068 | doramapimod 0.116 | ispinesib 0.11

ARFIP1 isoform 2 (UniProt P53367)
inactive: [1] -0.03 | crizotinib -0.266 | [2] 0.047 | duvelisib 0.11 | gandotinib -0.112 | [4] 0.081 | doramapimod 0.087

ANK2 (UniProt Q01484)
inactive: [1] 0.066 | crizotinib 0.062 | [3] -0.005 | duvelisib 0.21 | gandotinib -0.092 | tozasertib 0.011 | [4] 0.089 | doramapimod 0.055 | ispinesib -0.188

BRIP1 (UniProt Q9BX63)
inactive: [1] 0.13 | crizotinib 0.019 | [2] 0.151 | [3] -0.005 | duvelisib 0.042 | gandotinib -0.035 | tozasertib 0.183 | [4] 0.009 | doramapimod -0.088 | ispinesib 0.018

APOBEC3G (UniProt Q9HC16)
inactive: [1] -0.065 | crizotinib 0.059 | [2] -0.165 | duvelisib -0.189 | tozasertib 0.013 | [4] 0.102 | doramapimod 0.023 | ispinesib -0.01

AKT1 (UniProt P31749)
inactive: [1] -0.013 | crizotinib -0.104 | [2] -0.188 | [3] 0.135 | duvelisib -0.062 | gandotinib -0.144 | tozasertib 0.032 | [4] 0.298 | doramapimod -0.005 | ispinesib -0.03

ANXA5 (UniProt P08758)
Sequence of UniProt P08758 (P08758 whole entry, looked up): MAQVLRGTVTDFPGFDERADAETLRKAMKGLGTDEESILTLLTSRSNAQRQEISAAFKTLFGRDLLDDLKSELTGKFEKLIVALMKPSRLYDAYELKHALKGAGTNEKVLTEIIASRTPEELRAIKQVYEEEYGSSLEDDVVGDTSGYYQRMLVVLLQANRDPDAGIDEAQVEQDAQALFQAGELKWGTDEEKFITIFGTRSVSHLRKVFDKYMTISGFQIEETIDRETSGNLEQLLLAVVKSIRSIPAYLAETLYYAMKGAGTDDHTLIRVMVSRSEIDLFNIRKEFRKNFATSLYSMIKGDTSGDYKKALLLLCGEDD
inactive: [1] 0.03 | crizotinib 0.045 | [2] 0.108 | [3] -0.002 | duvelisib 0.043 | gandotinib -0.083 | tozasertib 0.041 | [4] 0.052 | doramapimod -0.059 | ispinesib 0.006

ATP6V0A1 isoform 3 (UniProt Q93050)
inactive: [1] -0.041 | crizotinib -0.349 | [2] -0.27 | [3] 0.225 | duvelisib -0.093 | gandotinib 0.094 | tozasertib 0.073 | [4] 0.144 | doramapimod 0.152
active: ispinesib -0.446

ALG11 (UniProt Q2TAA5)
Sequence of UniProt Q2TAA5 (Q2TAA5 whole entry, looked up): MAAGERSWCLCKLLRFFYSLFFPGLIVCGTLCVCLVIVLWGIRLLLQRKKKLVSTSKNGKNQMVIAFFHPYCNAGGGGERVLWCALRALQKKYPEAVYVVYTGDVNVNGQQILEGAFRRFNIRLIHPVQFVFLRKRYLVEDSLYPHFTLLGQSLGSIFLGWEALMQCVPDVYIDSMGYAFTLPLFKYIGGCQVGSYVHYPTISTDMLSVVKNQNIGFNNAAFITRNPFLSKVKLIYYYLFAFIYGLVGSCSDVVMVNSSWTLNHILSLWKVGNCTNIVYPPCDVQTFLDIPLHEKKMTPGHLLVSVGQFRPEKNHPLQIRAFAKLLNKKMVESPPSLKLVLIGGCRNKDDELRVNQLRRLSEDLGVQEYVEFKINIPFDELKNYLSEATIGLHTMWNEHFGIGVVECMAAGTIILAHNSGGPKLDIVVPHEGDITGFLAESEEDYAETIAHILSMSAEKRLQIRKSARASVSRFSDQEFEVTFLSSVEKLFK
inactive: [1] 0.142 | crizotinib 0.007 | [2] 0.103 | [3] -0.04 | duvelisib 0.059 | gandotinib -0.129 | tozasertib 0.036 | [4] 0.015 | doramapimod 0.038 | ispinesib 0.029

AP4S1 (UniProt Q9Y587)
inactive: [1] -0.027 | crizotinib -0.028 | [2] 0.065 | [3] 0.133 | duvelisib -0.122 | [4] 0.013 | doramapimod -0.088

AGAP3 isoform 4 (UniProt Q96P47)
inactive: [1] -0.041 | crizotinib -0.231 | [2] -0.133 | [3] 0.07 | tozasertib 0.183 | doramapimod 0.125 | ispinesib -0.069

BZW1 isoform 3 (UniProt Q7L1Q6)
Sequence of UniProt Q7L1Q6 (Q7L1Q6 whole entry, looked up): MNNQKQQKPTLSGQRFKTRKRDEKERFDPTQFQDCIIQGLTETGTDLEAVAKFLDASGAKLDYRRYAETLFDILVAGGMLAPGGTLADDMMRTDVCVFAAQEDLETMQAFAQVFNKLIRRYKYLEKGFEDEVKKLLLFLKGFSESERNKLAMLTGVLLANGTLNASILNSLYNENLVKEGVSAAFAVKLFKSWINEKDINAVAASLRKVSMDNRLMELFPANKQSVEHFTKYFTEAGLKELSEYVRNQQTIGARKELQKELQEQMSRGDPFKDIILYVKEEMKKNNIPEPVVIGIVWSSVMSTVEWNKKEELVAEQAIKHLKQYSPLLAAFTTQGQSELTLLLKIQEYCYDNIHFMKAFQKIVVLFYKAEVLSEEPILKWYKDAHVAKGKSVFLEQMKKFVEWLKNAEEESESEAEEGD
inactive: [1] 0.007 | crizotinib -0.426 | [2] 0.007 | [3] 0.051 | duvelisib -0.03 | gandotinib -0.189 | tozasertib 0.054 | [4] 0.181 | doramapimod -0.008 | ispinesib -0.209

BRAF (UniProt P15056)
inactive: [1] 0.006 | crizotinib 0.023 | [2] 0.034 | [3] -0.072 | duvelisib -0.014 | gandotinib -0.013 | tozasertib -0.004 | [4] -0.014 | ispinesib -0.024

ARMC8 (UniProt Q8IUR7)
inactive: [1] 0.005 | crizotinib 0.013 | [2] 0.005 | [3] -0.015 | duvelisib 0.07 | gandotinib -0.045 | tozasertib 0.063 | [4] 0.165 | doramapimod 0.014 | ispinesib 0.051

ACACB (UniProt O00763)
Sequence of UniProt O00763 (O00763 whole entry, looked up): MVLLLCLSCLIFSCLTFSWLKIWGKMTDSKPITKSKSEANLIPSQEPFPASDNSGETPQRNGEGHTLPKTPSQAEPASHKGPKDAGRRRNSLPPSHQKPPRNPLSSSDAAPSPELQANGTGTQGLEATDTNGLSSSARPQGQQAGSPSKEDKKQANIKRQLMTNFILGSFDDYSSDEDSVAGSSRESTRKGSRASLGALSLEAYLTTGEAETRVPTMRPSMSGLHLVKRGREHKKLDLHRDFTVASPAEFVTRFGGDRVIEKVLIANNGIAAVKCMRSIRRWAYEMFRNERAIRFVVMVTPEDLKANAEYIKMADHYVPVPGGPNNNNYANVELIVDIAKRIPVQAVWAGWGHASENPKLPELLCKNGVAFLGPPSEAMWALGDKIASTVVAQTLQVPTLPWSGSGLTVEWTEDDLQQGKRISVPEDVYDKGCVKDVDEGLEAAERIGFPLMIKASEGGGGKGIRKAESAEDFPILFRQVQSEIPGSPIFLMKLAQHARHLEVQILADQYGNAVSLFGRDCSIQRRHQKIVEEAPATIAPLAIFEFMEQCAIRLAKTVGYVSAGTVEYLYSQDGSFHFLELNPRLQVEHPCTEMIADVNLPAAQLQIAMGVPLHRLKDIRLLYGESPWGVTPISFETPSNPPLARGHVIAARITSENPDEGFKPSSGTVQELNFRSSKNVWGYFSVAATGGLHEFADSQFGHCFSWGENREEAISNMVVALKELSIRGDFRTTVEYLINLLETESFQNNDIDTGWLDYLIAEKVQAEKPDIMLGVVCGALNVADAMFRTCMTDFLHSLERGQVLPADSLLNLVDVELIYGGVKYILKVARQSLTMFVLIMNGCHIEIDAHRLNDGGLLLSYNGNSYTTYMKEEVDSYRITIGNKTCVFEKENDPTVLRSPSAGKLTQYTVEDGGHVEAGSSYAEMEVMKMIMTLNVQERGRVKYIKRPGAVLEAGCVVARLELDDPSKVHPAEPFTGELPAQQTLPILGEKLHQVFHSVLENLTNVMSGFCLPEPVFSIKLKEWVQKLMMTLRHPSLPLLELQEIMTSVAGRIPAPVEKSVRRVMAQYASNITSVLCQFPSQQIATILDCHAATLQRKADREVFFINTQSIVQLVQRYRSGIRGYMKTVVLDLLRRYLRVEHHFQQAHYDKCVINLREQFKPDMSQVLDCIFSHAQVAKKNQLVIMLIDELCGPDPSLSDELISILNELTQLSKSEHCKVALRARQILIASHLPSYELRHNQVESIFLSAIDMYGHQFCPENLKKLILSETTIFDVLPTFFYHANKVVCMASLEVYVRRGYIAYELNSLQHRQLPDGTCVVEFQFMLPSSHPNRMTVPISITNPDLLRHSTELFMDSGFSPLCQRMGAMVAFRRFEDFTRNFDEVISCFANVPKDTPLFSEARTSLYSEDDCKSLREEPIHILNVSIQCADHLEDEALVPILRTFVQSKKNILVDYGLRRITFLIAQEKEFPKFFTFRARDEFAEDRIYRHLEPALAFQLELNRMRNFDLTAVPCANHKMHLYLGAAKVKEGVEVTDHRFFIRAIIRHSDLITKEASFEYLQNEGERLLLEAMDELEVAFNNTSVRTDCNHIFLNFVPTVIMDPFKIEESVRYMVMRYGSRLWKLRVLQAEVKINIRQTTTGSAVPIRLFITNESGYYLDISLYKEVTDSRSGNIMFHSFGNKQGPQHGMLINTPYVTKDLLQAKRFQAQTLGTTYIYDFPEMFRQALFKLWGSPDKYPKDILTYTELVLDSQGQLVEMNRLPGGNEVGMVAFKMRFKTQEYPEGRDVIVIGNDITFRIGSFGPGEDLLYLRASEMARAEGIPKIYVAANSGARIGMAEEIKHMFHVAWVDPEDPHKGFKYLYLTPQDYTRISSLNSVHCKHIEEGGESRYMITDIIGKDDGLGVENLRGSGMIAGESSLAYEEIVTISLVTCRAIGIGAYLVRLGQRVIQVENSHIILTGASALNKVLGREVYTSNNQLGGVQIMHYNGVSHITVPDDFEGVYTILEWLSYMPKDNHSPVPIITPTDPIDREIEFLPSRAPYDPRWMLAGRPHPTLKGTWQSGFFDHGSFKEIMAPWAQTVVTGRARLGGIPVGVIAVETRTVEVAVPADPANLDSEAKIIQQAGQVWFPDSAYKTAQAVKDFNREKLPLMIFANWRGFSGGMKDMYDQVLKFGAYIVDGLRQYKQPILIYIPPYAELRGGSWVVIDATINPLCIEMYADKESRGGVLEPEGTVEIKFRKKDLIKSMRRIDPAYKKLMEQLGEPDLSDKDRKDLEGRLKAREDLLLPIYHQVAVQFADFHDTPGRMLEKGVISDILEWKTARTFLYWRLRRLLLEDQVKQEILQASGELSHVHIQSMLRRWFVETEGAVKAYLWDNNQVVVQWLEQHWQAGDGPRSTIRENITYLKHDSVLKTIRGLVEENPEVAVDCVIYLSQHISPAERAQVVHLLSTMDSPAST
inactive: [1] 0.078 | crizotinib -0.152 | [2] -0.13 | [3] 0.341 | duvelisib -0.113 | gandotinib 0.041 | tozasertib -0.013 | [4] 0.289 | doramapimod 0.168 | ispinesib -0.188

APH1A (UniProt Q96BI3)
Sequence of UniProt Q96BI3 (Q96BI3 whole entry, looked up): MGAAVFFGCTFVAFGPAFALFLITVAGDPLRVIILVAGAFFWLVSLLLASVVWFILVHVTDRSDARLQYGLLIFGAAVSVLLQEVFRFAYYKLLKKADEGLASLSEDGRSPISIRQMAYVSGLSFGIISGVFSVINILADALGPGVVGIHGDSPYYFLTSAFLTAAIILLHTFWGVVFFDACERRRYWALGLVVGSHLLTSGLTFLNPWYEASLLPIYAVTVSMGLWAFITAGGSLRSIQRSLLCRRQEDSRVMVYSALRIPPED
inactive: [1] 0.048 | crizotinib -0.151 | [3] 0.021 | duvelisib 0.035 | gandotinib -0.075 | tozasertib 0.015 | [4] -0.036 | doramapimod 0.073

ACOX3 (UniProt O15254)
Sequence of UniProt O15254 (O15254 whole entry, looked up): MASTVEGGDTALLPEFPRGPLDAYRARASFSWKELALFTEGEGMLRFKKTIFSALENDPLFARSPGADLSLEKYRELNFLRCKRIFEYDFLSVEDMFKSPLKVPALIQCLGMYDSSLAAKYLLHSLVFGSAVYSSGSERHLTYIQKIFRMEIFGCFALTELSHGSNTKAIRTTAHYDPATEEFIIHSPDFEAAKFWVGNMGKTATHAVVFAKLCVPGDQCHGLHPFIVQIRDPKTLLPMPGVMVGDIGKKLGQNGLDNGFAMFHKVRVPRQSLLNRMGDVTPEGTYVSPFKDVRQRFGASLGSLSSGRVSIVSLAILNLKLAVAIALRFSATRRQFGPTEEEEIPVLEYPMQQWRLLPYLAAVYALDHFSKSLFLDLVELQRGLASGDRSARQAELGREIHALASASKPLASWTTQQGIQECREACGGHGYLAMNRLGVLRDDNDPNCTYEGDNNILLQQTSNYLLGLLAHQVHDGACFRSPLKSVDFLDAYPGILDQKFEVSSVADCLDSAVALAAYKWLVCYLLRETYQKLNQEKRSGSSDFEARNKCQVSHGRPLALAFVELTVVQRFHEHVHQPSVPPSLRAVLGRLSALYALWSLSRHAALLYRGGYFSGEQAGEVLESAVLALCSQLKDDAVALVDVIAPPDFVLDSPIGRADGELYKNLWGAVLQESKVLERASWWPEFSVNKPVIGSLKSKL
inactive: [1] -0.006 | crizotinib -0.091 | [2] 0.016 | [3] 0.065 | tozasertib -0.018 | doramapimod 0.14

ARMC10 (UniProt Q8N2F6)
Sequence of UniProt Q8N2F6 (Q8N2F6 whole entry, looked up): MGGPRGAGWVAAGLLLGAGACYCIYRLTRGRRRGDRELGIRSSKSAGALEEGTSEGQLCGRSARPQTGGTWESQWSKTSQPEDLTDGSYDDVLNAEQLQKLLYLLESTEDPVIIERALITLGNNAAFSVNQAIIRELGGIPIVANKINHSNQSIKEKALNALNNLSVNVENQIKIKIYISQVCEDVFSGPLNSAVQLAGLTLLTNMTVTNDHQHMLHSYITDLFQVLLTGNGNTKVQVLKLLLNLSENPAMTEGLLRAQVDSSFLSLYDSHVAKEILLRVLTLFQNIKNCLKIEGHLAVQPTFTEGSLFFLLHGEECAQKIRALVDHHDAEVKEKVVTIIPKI
inactive: [1] 0.002 | crizotinib -0.04 | [2] 0.016 | [3] 0.006 | duvelisib 0.033 | gandotinib -0.09 | tozasertib 0.065 | [4] 0.108 | doramapimod 0.018 | ispinesib 0.027

ATR (UniProt Q13535)
inactive: [1] 0.063 | crizotinib -0.021 | [3] 0.022 | duvelisib 0.004 | gandotinib -0.09 | tozasertib -0.038 | [4] 0.026 | doramapimod -0.123 | ispinesib 0.004
